Experimental data published in PubChem BioAssay (NCATS).
Results filed as inconclusive are left out. Where a call stands in place of a potency, no number is given. Calls of active or inactive are those of the source. Calls follow the shape of the dose curve; as a rule, active = well fitted curve in the direction sought with a large enough effect; inconclusive = small, poorly fitted or top-dose-only effect, or another doubt; inactive = no such curve, though single readings can be large; an effect the other way counts as inactive or inconclusive.

Tests used:
[1] = target: Aldehyde dehydrogenase, mitochondrial (Homo sapiens) (UniProt P05091); experiment: qHTS for Inhibitors of the Aldehyde Dehydrogenase Family (ALDH2) Primary screen (AID 2061308); also: nearly all actives have a fitted effect of over 55% in size
[2] = target: Retinaldehyde dehydrogenase 3 (Homo sapiens) (UniProt P47895); experiment: qHTS for Inhibitors of the Aldehyde Dehydrogenase Family (ALDH1A3) Primary screen (AID 2061315)

Compound | Potency [1] | Potency [2]
C=CC1C(OC2OC(CO)C(O)C(O)C2O)OC=C2C(=O)N3C(C(=O)O)Cc4c([nH]c5ccccc45)C3CC21 (centres undefined) | inactive | inactive
O=S1(=O)N=C(Oc2ccc(-c3ccccc3)cc2)c2ccccc21 | inactive | inactive
FC(F)(F)c1ccccc1-c1nc(NCc2ccc(-c3cccc(Cl)c3)cc2)c2ccccc2n1 | inactive | inactive
FC1(F)Oc2ccc(-c3ccc4ncnc(NCc5cccs5)c4c3)cc2O1 | inactive | inactive
S=C(NCCCc1cnc[nH]1)NCCN(Cc1ccc(Cl)c(Cl)c1)c1ccc(Br)cn1 | inactive | inactive
O=C(NC1CCCc2c1cnn2-c1ccc(F)cc1F)c1cccs1 (centres undefined) | inactive | inactive
Fc1cc(F)cc(Nc2nc(Cl)nc(NC3CCCC3)n2)c1 | inactive | inactive
CC1CCC2(C(=O)OC3OC(COC4OC(CO)C(O)C(O)C4O)C(O)C(O)C3O)CCC3(C)C(=CCC4C5(C)CCC(O)C(C)(C(=O)O)C5CCC43C)C2C1(C)O (centres undefined) | inactive | inactive
CC#CC(=O)Nc1ccc2ncnc(Nc3cccc(Br)c3)c2c1 | inactive | inactive
Cn1cc(P(=O)(c2ccccc2)c2ccccc2)c2ccccc21 | inactive | inactive
Cc1ccc(S(=O)(=O)Nc2ccc(C(=O)Nc3nc(-c4ccc(Cl)cc4)cs3)cc2)cc1 | inactive | inactive
Cc1cccc(CNc2ncnc3ccc(-c4cccnc4)cc23)c1 | inactive | inactive
Cc1cc(C)nc(NC(=S)N2CCN(c3nccc4ccsc34)CC2)c1 | inactive | inactive
COC(=O)C1CCN(C(=O)c2ccc3c(c2)ncn3-c2cccc(C)c2)CC1 | inactive | inactive
Cc1csc(CNc2ncnc3ccc(-c4cccnc4)cc23)c1 | inactive | inactive
Cc1ccnc(NC(=S)NC2CN(c3cccc(C(F)(F)F)c3)C2)c1 | inactive | inactive
c1ccc(CNc2nc(-c3cccs3)nc3ccccc23)cc1 | inactive | inactive
Cc1nc(Nc2ccccc2)c2nc(-c3ccccc3)n(CCN3CCOCC3)c2n1 | inactive | inactive
N#Cc1ccc(CSc2nc3ncc(Br)cc3[nH]2)cc1 | inactive | inactive
C=C1C(=O)O[C@@H]2/C=C(\CO)CC/C=C(/C=O)C[C@@H](O)[C@@H]12 | inactive | inactive
COc1cc(-c2no[n+]([O-])c2C#N)cc(OC)c1OC | inactive | inactive
Fc1cccc(CNc2ncnc3ccc(-c4ccccc4Cl)cc23)c1 | inactive | inactive
COc1cc(O)c(C(CC(=O)N2CCC(C)CC2)c2ccc3c(c2)OCO3)c(OC)c1 (centres undefined) | inactive | inactive
COc1ccc(C2=Nn3c(nnc3-c3ccc(OC)c(OC)c3)SC2)cc1 | inactive | inactive

Compound | Potency [1] | Potency [2]
C=C(C)C(=O)O[C@H]1C[C@@](C)(O)C2(O)CCC(C)(/C=C3/OC(=O)C(COC)=C31)O2 (some centres undefined) | inactive | inactive
COc1ccc(/C=C2/C(=O)Nc3ccccc32)cc1O | inactive | inactive
O=C(c1cc2sccc2n1Cc1ccccc1)N(CCc1ccc(O)c(O)c1)Cc1ccccc1 | inactive | inactive
O=c1c2ccccc2nc2sc(Nc3cccc(Br)c3)nn12 | inactive | inactive
COc1cccc(C2c3c(ncn(-c4ccccc4)c3=N)Oc3ccc4ccccc4c32)c1OC (centres undefined) | inactive | inactive
CN(CCc1ccco1)c1ncnc2ccc(-c3ccc4c(c3)OCO4)cc12 | inactive | inactive
COc1ccc(-c2csc(N3CCC(C(N)=O)CC3)n2)cc1OC | inactive | inactive
CN1CCN(C(=O)[C@H](Cc2ccc(O[S+](=O)([O-])c3cccc4cnccc34)cc2)N[S+](=O)([O-])c2cccc3cnccc23)CC1 | inactive | inactive
CCC(OC(=O)c1ccc(S(C)(=O)=O)c([N+](=O)[O-])c1)C(=O)NC1C2CC3CC(C2)CC1C3 (centres undefined) | inactive | inactive
O=C1CCc2cc(S(=O)(=O)Nc3ccccc3Cl)ccc2N1 | inactive | inactive
CNC(=O)c1cnn2c(C)cc(C)nc12 | inactive | inactive
COc1ccc(Cn2ncc3c4sc(C)cc4n(C)c3c2=O)cc1 | inactive | inactive
FC(F)(F)c1ccccc1-c1nccc(NCc2ccc(-c3cccnc3)cc2)n1 | inactive | inactive
CCCCN(C)C(=O)Cn1nc(-c2ccc(C(F)(F)F)cc2)ccc1=O | inactive | inactive
COc1cc(/C=C/CO)cc(OC)c1O[C@@H]1O[C@H](CO[C@@H]2O[C@H](CO)[C@@H](O)[C@H](O)[C@H]2O)[C@@H](O)[C@H](O)[C@H]1O | inactive | inactive
NC(=O)c1ccc(-c2noc(-c3cccc(Cl)c3)n2)cc1 | inactive | inactive
C[N+]1(CC2COC(c3ccccc3)(c3ccccc3)O2)CCCCC1 (centres undefined) | inactive | inactive
COc1cccc(C2c3c(ncn(-c4ccccc4OC)c3=N)Oc3ccc4ccccc4c32)c1 (centres undefined) | inactive | inactive
COc1cccc(O)c1CNc1ccc(S(=O)(=O)Nc2nccs2)cc1 | inactive | inactive
Cc1cc(C)n2ncc(C(=O)Nc3ccc(C(C)(C)C)cc3)c2n1 | inactive | inactive
O=C(Cc1ccc(Cl)c(Cl)c1)Nc1ccc([S+](=O)([O-])Nc2ccc3[nH]ccc3c2)cc1 | inactive | inactive
CCOC(=O)c1nn(-c2ccccc2)c(=O)c2c(N)sc(C)c12 | inactive | inactive
CC1CCC2C(C)(C)C(O)CCC2(C)C12Cc1c(O)cc3c(c1O2)C(N)=NC3 (centres undefined) | inactive | inactive
